# Compounds with a hit are over-represented: about 3.3% of the library has one in this group of screens.
# ABHD5 PLIN5 PPI = inhibitors of human ABHD5-perilipin-5 interaction; Q00G26+Q8WTS1; Split G. princeps luciferase complementation, luminescence, 4 h; inhibition, % at 4 µM; hit rate 0.78% among 360,000; AID 602281;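 active = inhibition above the mean inhibition across every tested compound plus 3 SD, cut at about 22% in these data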;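 also: 0% = DMSO only wells and the 100% control is not disclosed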
# TLR9-MyD88 inh = TLR9-MyD88 interaction inhibition; Q9NR96+Q99836; CHO BLA complementation TLR9-MyD88, CCF4 FRET ratio; inhibition, % at 4.98 µM; hit rate 0.21% among 340,000; AID 504734;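 active = inhibition above the mean over all tested compounds plus 3 SD, cut at about 21% in these data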;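 also: 0% = DMSO only wells and 100% = clavulanate BLA inhibitor control wells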
# Target sequence (Q99836 whole entry, looked up): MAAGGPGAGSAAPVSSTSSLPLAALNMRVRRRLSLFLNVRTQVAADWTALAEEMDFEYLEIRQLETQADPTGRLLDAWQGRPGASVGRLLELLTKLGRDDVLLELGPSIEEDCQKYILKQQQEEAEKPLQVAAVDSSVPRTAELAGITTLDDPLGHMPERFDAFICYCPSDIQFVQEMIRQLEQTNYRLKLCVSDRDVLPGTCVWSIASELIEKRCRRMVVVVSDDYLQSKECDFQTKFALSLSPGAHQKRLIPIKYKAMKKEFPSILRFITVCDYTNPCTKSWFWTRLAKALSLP
# Target sequence (Q9NR96 whole entry, looked up): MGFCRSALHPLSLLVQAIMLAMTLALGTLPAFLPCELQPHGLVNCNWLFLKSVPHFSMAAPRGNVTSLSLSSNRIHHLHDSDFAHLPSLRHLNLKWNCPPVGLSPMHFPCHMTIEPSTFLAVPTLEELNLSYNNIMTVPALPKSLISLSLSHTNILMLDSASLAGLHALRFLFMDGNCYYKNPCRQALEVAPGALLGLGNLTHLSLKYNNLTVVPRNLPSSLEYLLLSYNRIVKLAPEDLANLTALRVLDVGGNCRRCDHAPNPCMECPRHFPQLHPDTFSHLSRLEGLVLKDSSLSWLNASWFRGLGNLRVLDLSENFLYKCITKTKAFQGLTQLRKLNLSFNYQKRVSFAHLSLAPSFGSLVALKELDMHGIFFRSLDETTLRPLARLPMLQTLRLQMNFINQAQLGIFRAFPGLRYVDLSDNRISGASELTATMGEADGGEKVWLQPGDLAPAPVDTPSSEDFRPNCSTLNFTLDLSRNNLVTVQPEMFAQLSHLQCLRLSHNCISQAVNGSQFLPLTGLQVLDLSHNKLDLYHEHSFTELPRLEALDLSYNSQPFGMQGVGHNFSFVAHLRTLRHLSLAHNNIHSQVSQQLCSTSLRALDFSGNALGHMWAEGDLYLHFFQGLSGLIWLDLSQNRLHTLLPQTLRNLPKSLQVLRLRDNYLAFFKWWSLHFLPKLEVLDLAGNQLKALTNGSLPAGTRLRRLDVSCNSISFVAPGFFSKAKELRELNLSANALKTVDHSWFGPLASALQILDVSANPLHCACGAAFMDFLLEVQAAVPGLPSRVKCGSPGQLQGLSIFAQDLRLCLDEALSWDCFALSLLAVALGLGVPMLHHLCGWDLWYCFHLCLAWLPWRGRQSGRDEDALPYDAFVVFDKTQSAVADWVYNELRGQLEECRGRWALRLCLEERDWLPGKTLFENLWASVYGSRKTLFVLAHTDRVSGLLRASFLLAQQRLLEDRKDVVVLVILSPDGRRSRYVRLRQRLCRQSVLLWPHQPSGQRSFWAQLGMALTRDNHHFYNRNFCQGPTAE
# rCAG binder = molecules binding r(CAG) RNA repeats. r(CAG) RNA repeat, TO-PRO-1 dye displacement fluorescence. inhibition, % at 3 µM. hit rate 1.3% among 370,000;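 active = inhibition above the plate cutoff, the mean of all test compounds on that plate plus 3 SD, cut at about 35% in these data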;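 also: 0% = DMSO alone and 100% = 100 µM mitoxantrone as full dye displacement; higher means more dye released from RNA so lower well fluorescence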
# NOD2 RIPK2 PPI = blocks binding of human NOD2 to RIPK2. CHO BLA complementation NOD2-RIPK2, CCF4 ratio. inhibition, % at 4.98 µM. hit rate 0.38% among 360,000. AID 624267; in the data active = inhibition above about 21%;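 also: 0% = vehicle only and 100% = reference blocker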
# PRMT1 inh = inhibitors of human PRMT1. Q99873. recombinant PRMT1, activity-based probe fluorescence polarization. inhibition, % at 2.79 µM. hit rate 1.3% among 370,000. AID 652257;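 active = inhibition above about 21% made by adding two undisclosed values, limit read from the data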
# TLR4 MyD88 comp = blocks binding of human TLR4 to MyD88 | O00206+Q99836 | HeLa CL3-4 TLR4/MyD88 BLA complementation, FRET ratio | inhibition, % at 8.4 µM | hit rate 0.18% among 200,000 | AID 861; in the data active = inhibition above about 25%;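 also: 0% = vehicle and 100% = reference inhibitor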
# PRMT1 confirm = PRMT1 (human) inhibition, FP confirmation; shares compounds with PRMT1 inh; recombinant His-PRMT1, activity-based probe fluorescence polarization; inhibition, % at 2.79 µM; hit rate 42% among 3,300;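 active = mean inhibition across replicates above the hit cutoff derived for the earlier primary screen, cut at about 22% in these data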
# An asterisk follows results filed as active; / = no result shown.
SMILES,ABHD5 PLIN5 PPI,TLR9-MyD88 inh,rCAG binder,NOD2 RIPK2 PPI,PRMT1 inh,TLR4 MyD88 comp,PRMT1 confirm
COc1ccc(NC(=O)c2ccc(S(=O)(=O)N3CCOCC3)o2)cc1,-9,-8,-4,2,2,/,/
CCOCCCNC(=O)c1cc2c(s1)-c1ccccc1SC2,1,-4,14,-5,40*,/,15
Cc1ccc(NS(=O)(=O)c2cc(NC(=O)c3ccc4c(c3)NC(=O)CS4)ccc2C)c(C)c1,-5,3,9,-7,34*,13,23*
Cc1ccc(-c2c3c([nH]c(=S)c2C#N)CCCC3)o1,13,-9,26,7,50*,9,31*
Cc1ccc2c(CC(=O)N3CCN(c4ccccc4)CC3)coc2c1,1,-4,-2,2,-5,5,/
COCCCn1c(=NC(C)=O)c(C#N)cc2c(=O)n3cccc(C)c3nc21,7,/,-2,-1,-3,/,/
O=c1cc(-c2ccsc2)oc2cc(-c3ccc4c(c3)OCO4)ccc12,2,3,4,0,0,/,/
COc1cc(OC)c(C2CC(=O)N3CN(c4ccccc4C)CSC3=C2C#N)cc1OC (stereo not given),/,/,15,/,29*,1,80*
COC(=O)c1c(-c2ccco2)csc1NC(=O)C1CC=CCC1C(=O)O (stereo not given),17,-11,23,-2,27*,8,4
CCN(CC)CCN1C(=O)c2cccc3cc(N)cc(c23)C1=O,6,-3,-24,-13,25*,/,22*
COc1cccc(CNC(=O)[C@H]2CCCN2C(=O)[C@H]2CCCN2C(=O)c2ccc(F)c(C(F)(F)F)c2)c1,/,/,-2,/,3,/,/
Cc1ccc(-c2csc(N)n2)s1,-39,-1,15,6,76*,-3,28*
Nc1cccnc1Sc1cc(Cl)cc(Cl)c1,-1,-5,-3,-10,62*,-9,3
Fc1cccc(Cc2c(-c3ccccc3)nc3ccc(Br)cn23)c1,0,/,11,-5,6,/,/
CC(C)(C)c1ccc(C(=O)NCC(=O)OCC(=O)N2CCCC2)cc1,0,-7,-1,-9,-1,/,/
O=C(CSc1ccc(-c2ccco2)nn1)NCc1ccc(Cl)cc1,6,11,9,-6,44*,-7,10
CC(C)[C@H](CO)NC(=O)[C@H]1O[C@@H](n2ccc(=O)[nH]c2=O)[C@H](O)[C@@H]1O,-12,/,2,-11,-5,/,/
COc1cc(/C=C2/SC(=S)N(CC(=O)Nc3nc4ccccc4s3)C2=O)cc(OC)c1OC,-18,3,14,-7,5,4,/
CC(C)(C)OC(=O)NCC12C=CC(O1)C1C(=O)N(Cc3ccccc3)C(=O)C12 (stereo not given),5,-7,-7,2,47*,10,9
CCC1(c2ccccc2)NC(=O)N(CC(=O)N(CC(=O)Nc2ccccc2C(F)(F)F)Cc2ccco2)C1=O (stereo not given),6,1,-7,-8,0,/,/
c1ccc2c(c1)Nc1cc3ccccc3cc1S2,-9,-5,7,-1,-2,/,/
O=S(=O)(c1ccccc1)c1nc(-c2ccco2)oc1NCc1cccnc1,16,-3,4,9,32*,-5,4
O=C(N/N=C\C=C\c1ccc([N+](=O)[O-])o1)c1cccs1,2,-1,30,-1,31*,/,5
Cc1ccc2c(c1)C(=O)N1[C@H]3c4ccccc4OC[C@@H]3[C@H](c3ccccc3)[C@]1(C)C(=O)N2,-6,-8,/,3,/,/,/
CCCCCCCC/C=C\CCCCCCCC(=O)NCCO,1,5,2,-12,3,/,/
SMILES,ABHD5 PLIN5 PPI,TLR9-MyD88 inh,rCAG binder,NOD2 RIPK2 PPI,PRMT1 inh,TLR4 MyD88 comp,PRMT1 confirm
COc1ccccc1/C=C/C(=O)OCC(=O)N1CCc2ccccc21,-16,-5,4,2,1,/,/
Cc1cc(C)cc(N2CCCn3c2nc2c3c(=O)[nH]c(=O)n2C)c1,-3,13,/,0,/,/,/
O=S(=O)(O)Sc1ccccc1,-24,-3,4,-8,13,/,/
CN1CCN(S(=O)(=O)c2ccc(C(F)(F)F)cc2)C(c2ccccc2)C1 (stereo not given),-10,-7,-1,4,1,/,/
O=C(CSc1nc2cc(S(=O)(=O)N3CCOCC3)ccc2o1)Nc1c(F)cccc1F,-7,-15,6,-2,54*,-1,47*
O=C1C=CC(=Nc2ccc(F)cc2)O1,11,-12,3,9,50*,/,79*
Cc1cc(C(=O)Nc2ccc(S(=O)(=O)Nc3onc(C)c3C)cc2)c(C)o1,-1,-4,11,7,1,6,/
Cc1ccc2nc(-c3ccco3)c(Cc3ccccc3C(F)(F)F)n2c1,/,/,10,/,33*,/,19
CC1(C(=O)NCc2ccccc2)CN(S(C)(=O)=O)CC(=O)N1CCCn1ccnc1 (stereo not given),10,/,0,9,-3,/,/
COc1ccc(-c2nc3c(s2)CN(S(C)(=O)=O)CC3)cc1OC,2,5,4,-5,35*,/,4
CN1Cc2c(N)cccc2C(c2ccccc2)C1 (stereo not given),1,8,-5,-10,44*,-4,8
O=C(Nc1cnccn1)c1ccc(F)cc1Cl,5,-5,0,1,-7,/,/
Oc1ccc(Nc2ccccc2F)c2cccnc12,/,/,/,/,42*,/,1
CCn1nc([N+](=O)[O-])c(C(C#N)c2nc3ccccc3n2C)c(Cl)c1=O (stereo not given),7,3,20,-3,2,-5,/
Cc1cc(O)c(C2=Nc3ccccc3SC(c3ccc(Cl)cc3)C2)c(=O)o1 (stereo not given),-10,5,5,-2,37*,5,10
Cc1ccc(CNC(=O)COC(=O)c2cccc(S(=O)(=O)N3CCCCC3)c2)cc1,2,2,0,9,86*,/,0
CC(=NNC(=S)N1CC2CCC(CC2)C1)c1cnccn1,-1,11,4,-12,25*,/,2
CCN(CC)S(=O)(=O)c1cccc(C(=O)N/N=C2\CCCC(=O)C2)c1,6,13,-11,9,46*,/,-2
COc1ccccc1-c1csc(C(O)c2cccc(Cl)c2)n1 (stereo not given),-2,/,3,-3,-4,/,/
COc1ccccc1OCC(=O)Sc1ccc(C)cc1,-8,7,-7,3,39*,-18,79*
CC(C)N=C1SC(CC(=O)Nc2ccccc2)C(=O)N1C(C)C (stereo not given),10,-11,-2,-11,61*,0,1
COc1ccc(-c2cc(-c3ccco3)[nH]c(=O)c2C#N)cc1OC,13,-9,23,-88,27*,/,27*
Cc1ccc([C@H]2C(C(=O)O)=CC[C@@H](c3ccc(Cl)cc3)N2S(=O)(=O)c2ccccc2C)cc1,-3,-11,/,-3,/,/,/
CSc1nc(N(CCO)CCO)c2sc3nc(-c4ccco4)c4c(c3c2n1)CCC4,22*,5,23,3,37*,0,39*

# Assay outcomes deposited in PubChem BioAssay by The Scripps Research Institute Molecular Screening Center.
